Sampled rows, rich in hits. Any-hit rate of the full collection: about 21%.
Pf growth 48h: Primary qHTS for delayed death inhibitors of the malarial parasite plastid, 48 hour incubation | 5.9% of 310,000 active | P. falciparum luciferase growth in erythrocytes, 48 h | Potency, µM (titrated, usually from 28.7 µM), usual class: inhibitors
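Luciferase-expressing P. falciparum in infected erythrocytes (2% hematocrit, 0.1% parasitemia final) in RPMI 1640/0.5% Albumax were exposed to compound for 48 hours at 37 C, 5% CO2; growth read as luminescence.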
FBPA Giardia inh: qHTS Assay for Inhibitors of Fructose-1,6-bisphosphate Aldolase from Giardia Lamblia; Potency, µM (series often up to 59.6 µM), most hits filed as inhibitors; 0.71% of 290,000 active; AID 2451, 2010; A8B2U2; purified Giardia FBPA; further: nearly all actives have a fitted effect of over 55% in size
Target sequence (A8B2U2 whole entry, looked up): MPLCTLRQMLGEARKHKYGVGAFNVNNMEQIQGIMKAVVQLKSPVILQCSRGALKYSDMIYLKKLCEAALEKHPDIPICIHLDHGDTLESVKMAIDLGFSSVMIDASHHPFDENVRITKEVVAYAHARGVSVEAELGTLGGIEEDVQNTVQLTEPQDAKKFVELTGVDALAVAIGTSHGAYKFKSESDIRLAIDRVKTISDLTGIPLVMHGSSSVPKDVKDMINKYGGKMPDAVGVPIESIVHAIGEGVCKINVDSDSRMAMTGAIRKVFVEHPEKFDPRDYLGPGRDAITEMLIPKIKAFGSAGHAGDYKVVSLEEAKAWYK
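40 nM FBPA preincubated 10 min at RT with compound (up to 57.5 uM final), then substrate plus GAPDH/TPI/NAD/arsenate coupling and diaphorase/resazurin added. Fluorescence read after 20 min at RT, 525/598 nm.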
CHX counter: Cycloheximide Counterscreen for Small Molecule Inhibitors of Shiga Toxin; 12% of 300,000 active; max response, %; cell reporter, cycloheximide protein synthesis inhibition counterscreen; in the data active means max response mostly above about 13%, no sharp cut-off; inactive means mostly below about 14%; further: read at 38.3 µM for the half of the compounds with a filed dose
NS1 function inh: qHTS Assay for Inhibitors of Influenza NS1 Protein Function; Potency, µM (highest dose often 46.1 µM); 0.4% of 270,000 active; calls by dose curve; further: actives are rising curves; nearly all actives have a fitted effect of over 50% in size
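A cell-based growth assay was used: compounds that relieve NS1-induced slow growth of budding yeast raise OD600. Assay medium was yeast nitrogen base with ammonium sulphate and -URA supplement, pH 6.0, with 2% galactose.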
Pf growth 96h: Primary qHTS for delayed death inhibitors of the malarial parasite plastid, 96 hour incubation. AID 504834, 2011. P. falciparum luciferase reporter growth, 96 h. 6.9% of 320,000 active. Potency, µM (series often up to 28.7 µM), most hits filed as inhibitors
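Cell-based qHTS: luciferase-tagged P. falciparum in erythrocytes (2% hematocrit, 0.05% parasitemia final) incubated with compounds for 96 hours, 37 C, 5% CO2; luciferase detection reagent then added and luminescence measured.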
Shiga inhibitor: A qHTS for Small Molecule Inhibitors of Shiga Toxin; AID 2315, 2010; 9.2% of 290,000 active; Vero cells, Shiga toxin protein synthesis inhibition reporter; inhibition, % at 38.7 µM; in the data active means inhibition mostly above about 28%, no sharp cut-off; inactive means mostly below about 43%
Each line names hits and unclear results; the compound was inactive in the other large screens. Unless noted, the call rests on the fitted dose curve; in most records, active means well fitted curve in the direction sought with a large enough effect; inconclusive means small, poorly fitted or top-dose-only effect, or another doubt; inactive means no such curve, though single readings can be large; an effect the other way counts as inactive or inconclusive.

CCC1(c2ccccc2)NC(=S)N(c2ccc(C)c(C)c2)N1 (centres undefined)	CHX counter 40, Shiga inhibitor 36
COc1ccc(-n2nc(C(=O)O)c3ccccc3c2=O)cc1	none (no result: Pf growth 96h)
COc1ccc(Nc2nnc(SCC(=O)/C=C3/N(C)c4ccccc4C3(C)C)s2)cc1	Pf growth 48h 9.28µM, Pf growth 96h 7.38µM
CC(=O)N1CCC(=NNc2ncc(C(F)(F)F)cc2Cl)CC1	FBPA Giardia inh inconclusive
Cc1ccc2c(Cl)c(C(=O)NCC(c3ccco3)N3CCCC3)sc2c1 (centres undefined)	Pf growth 48h inconclusive, Pf growth 96h inconclusive (no result: FBPA Giardia inh)
Cc1c(C(=O)Nc2ccc(F)cc2)oc2ccc(S(=O)(=O)N3CCC4(CC3)OCCO4)cc12	Pf growth 48h 9.3µM, NS1 function inh inconclusive, Pf growth 96h inconclusive
Cc1cccc(NC(=O)Cn2nc(-c3cccs3)ccc2=O)c1C	none
O=C(O)Cn1c(=O)c2c3c(sc2n(Cc2ccccc2F)c1=O)CCCC3	none
Cc1ccc(C)c(C(=N)c2ccccc2Cc2ccccc2)c1	none (no result: Pf growth 48h, FBPA Giardia inh, CHX counter, Pf growth 96h, Shiga inhibitor)
CC(CNC(=O)CCS(=O)(=O)c1cc2c(cc1Cl)NC(=O)CO2)c1ccccc1 (centres undefined)	Pf growth 96h inconclusive
O=S(=O)(/N=C/c1c(O)ccc2ccccc12)c1ccccc1	FBPA Giardia inh inconclusive, CHX counter 11
O=C(c1ccc(OC2CCN(Cc3ccccc3C(F)(F)F)CC2)cc1)N1CCCCC1	Pf growth 48h inconclusive, Pf growth 96h 3.3µM (no result: FBPA Giardia inh)
O=C(Cc1c(O)c2ccccc2[nH]c1=O)N(Cc1ccccc1)Cc1ccccc1	none
CC(=O)Oc1ccc2c3c1OC1[C@@H](OC(C)=O)C=C[C@H]4[C@H](C2)N(C)CC[C@]314 (some centres undefined)	none (no result: FBPA Giardia inh, CHX counter, NS1 function inh, Shiga inhibitor)
CC1(C)CC(=O)C2=C(C1)N(CCN1CCOCC1)C1=C(C(=O)CC(C)(C)C1)C2c1ccc(Cl)cc1	Pf growth 48h 5.2µM, Pf growth 96h inconclusive
COc1ccccc1CCN=C(N)NS(=O)(=O)c1ccc(C)c(C)c1	Pf growth 48h inconclusive
CCC(=O)Nc1ccc(C(=O)CSc2nnc(-c3ccc(NS(C)(=O)=O)cc3)n2C)cc1OC	Pf growth 96h 0.47µM
COCCn1c(=O)c(-c2ccc(Cl)cc2)nc2cncnc21	none (no result: Pf growth 48h, CHX counter, NS1 function inh, Pf growth 96h, Shiga inhibitor)
Nc1nc2ccccc2n1C(=O)c1cccs1	CHX counter 51, Shiga inhibitor 91 (no result: NS1 function inh)
COCC(=O)N1CCC2(CC1)CCN(C(=O)Nc1cccc(C#N)c1)CC2	none (no result: Pf growth 48h, CHX counter, NS1 function inh, Pf growth 96h, Shiga inhibitor)
COc1ccc(S(=O)(=O)N2CCOCC2)cc1C(=O)N1CCCCC1	Pf growth 96h inconclusive (no result: FBPA Giardia inh)
COc1cc(C2C(C#N)=C(N)Oc3c2c(-c2ccccc2)nn3-c2ccccc2)cc(OC)c1OC (centres undefined)	NS1 function inh inconclusive, Pf growth 96h inconclusive
Cc1ccc(C(C(=O)NC2CCCC2)N(Cc2ccc3c(c2)OCO3)C(=O)c2snc(C(N)=O)c2N)cc1 (centres undefined)	Pf growth 48h 7.4µM, Pf growth 96h 8.3µM
O=C(NCCN1CCOCC1)c1cccs1	none (no result: Pf growth 96h)
Cc1ccc(NC(=O)Nc2cccs2)nc1	CHX counter 38, Shiga inhibitor 94 (no result: Pf growth 96h)
O=C1CC(c2ccccc2)Oc2cc(O)cc(O)c21 (centres undefined)	CHX counter 16, Pf growth 96h inconclusive, Shiga inhibitor 57
CCOC(=O)c1c(C)oc2c1c(C(c1ccncc1)N1CCOCC1)c(O)c1ccccc12 (centres undefined)	Pf growth 48h inconclusive, FBPA Giardia inh inconclusive, CHX counter 50.7, Shiga inhibitor 100.2
Cc1ccc(CC(=O)Nc2ncc([N+](=O)[O-])s2)cc1	CHX counter 30.4
CC1CCCN(C(=O)CCNC(=O)Cn2cnc3ccccc3c2=O)C1 (centres undefined)	none
COc1ccc(N2CCN(C(=O)Cn3c(=O)[nH]c4ccccc4c3=O)CC2)cc1	Pf growth 96h 10µM (no result: NS1 function inh)
CC(=O)N1CCN(c2ccccc2NC(=O)c2ccc(-c3cccc([N+](=O)[O-])c3)o2)CC1	Pf growth 48h inconclusive
C[C@@H](C(=O)Nc1ccc2ccccc2c1)[C@H]1C[C@]1(C)[C@H](NC(=O)Oc1ccc(F)cc1)c1ccccc1	none (no result: Pf growth 48h, CHX counter, NS1 function inh, Pf growth 96h, Shiga inhibitor)
O=C(NC1CCCCC1)Oc1ccccc1	CHX counter 30
Cc1ccc(/C(N)=N/OC(=O)CCCc2ccccc2)cc1	CHX counter 57, Shiga inhibitor 43 (no result: FBPA Giardia inh)
